sEH activator = soluble epoxide hydrolase (human) activation. activation, % at 2 µM. AID 717. 0.04% of 91,000 active. purified human sEH enzymatic activity, activator screen; in the data active means activation above about 37%
Target sequence (P34913 whole entry, looked up): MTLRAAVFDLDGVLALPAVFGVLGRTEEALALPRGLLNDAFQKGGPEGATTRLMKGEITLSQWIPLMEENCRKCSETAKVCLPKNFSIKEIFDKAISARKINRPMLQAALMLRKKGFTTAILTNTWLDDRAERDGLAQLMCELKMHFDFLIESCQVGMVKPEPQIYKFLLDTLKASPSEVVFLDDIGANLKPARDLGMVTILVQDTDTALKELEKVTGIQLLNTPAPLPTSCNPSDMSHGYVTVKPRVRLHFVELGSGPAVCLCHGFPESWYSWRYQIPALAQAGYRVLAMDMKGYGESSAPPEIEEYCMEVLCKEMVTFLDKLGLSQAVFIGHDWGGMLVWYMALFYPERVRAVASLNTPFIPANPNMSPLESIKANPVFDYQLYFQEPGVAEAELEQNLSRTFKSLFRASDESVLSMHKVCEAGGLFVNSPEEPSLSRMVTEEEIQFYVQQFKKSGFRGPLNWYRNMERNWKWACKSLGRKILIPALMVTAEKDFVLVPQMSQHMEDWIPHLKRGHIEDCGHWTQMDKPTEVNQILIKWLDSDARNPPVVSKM
BAP1 block = inhibitors of human BAP1 deubiquitinase; Q92560; recombinant BAP1, Ub-AMC hydrolysis fluorescence kinetic; active compounds read low; calls only at 20 µM; 0.48% of 72,000 active;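 active means activity remaining at or below 50% of control, provided the compound also passes the data quality filters; inactive means the rest, including low values that fail the filters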;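 further: 100% = DMSO wells rate and 0% = substrate alone blank rate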
PLAP act = activates human placental alkaline phosphatase | activation fold at 20 µM | 1.2% of 96,000 active | P05187 | purified PLAP enzyme, luminescent substrate read-out; active compounds read high | AID 696; in the data active means activation fold above about 2
sEH inhibitor = inhibitors of human soluble epoxide hydrolase; P34913; recombinant human sEH enzymatic activity assay; inhibition, % at 2 µM; 0.34% of 91,000 active; in the data active means inhibition above about 80%
The depositor's hits bear a star; i = inactive; / = no result shown; + = active, no number. The list is not random: actives were taken first. Their share in the collection is about 1.5%.

SMILES	sEH activator	BAP1 block	PLAP act	sEH inhibitor
O=C(NCc1n[nH]c(=S)n1-c1ccc(Br)cc1)c1cccc2ccccc12	/	i	/	/
Cc1cc(C)nc(NC2=NCC(=O)N2c2cc(Cl)cc(Cl)c2)n1	8	i	0.9	-6
c1cnc2c(OCc3nc4ccccc4[nH]3)cccc2c1	4	i	2.1*	0
Cc1cc(N2CCCC(C(=O)Nc3ccc4c(c3)CCC4)C2)n2ncnc2n1 (stereo unspecified)	-82	i	1.4	82*
Cc1cccc(NC(=O)COc2ccc(C(C)C)cc2)c1	/	i	/	/
Cc1ccccc1CN(c1ccc(C(=O)N2CCCC2)cc1)S(C)(=O)=O	3	i	1.4	0
N/C(=N\c1nc(CSc2ccc(Cl)cc2)cc(=O)[nH]1)Nc1cccc2ccccc12	6	/	1.5	-8
CC(C)c1cc([N+](=O)[O-])c2nc(NC(=O)C3CCCCC3)sc2c1	/	i	/	/
O=C(NCc1cccs1)Nc1ccc2c(c1)OCO2	-10	i	1	10
CCOC(=O)c1c(-c2ccc(C)o2)csc1NC(=O)CSc1ncn[nH]1	15	/	2.2*	-15
c1ccc(-c2n[nH]c(-c3ccccn3)n2)cc1	-1	/	2.2*	-1
CS(=O)(=O)N1CCC(C(=O)N2CCc3ccccc3C2)CC1	39*	i	0.9	-39
COC(=O)C(NC(C)=O)(Nc1sc2c(c1C#N)CCCCC2)C(F)(F)F (stereo unspecified)	/	i	/	/
O=c1cc(-c2ccccc2)[nH]c2nc3ccccc3n12	4	/	1.3	-4
COc1ccc(CCN2C(=O)C3C4c5ccccc5C(C)(c5ccccc54)C3C2=O)cc1OC (stereo unspecified)	/	i	/	/
Cc1ccccc1NC(=O)c1c(NC(=O)c2ccc([N+](=O)[O-])cc2)sc2c1CCCCC2	/	i	/	/
O=C(NC1CC1)c1cc(-c2ccccn2)nc2ccccc12	-6	/	0.9	7
Cc1cc(NCCCn2ccnc2)n2ncc(-c3ccccc3)c2n1	-8	i	2.3*	8
CC1(C)CC(=O)C2=C(C1)N=c1s/c(=C/c3ccc(F)c(F)c3)c(=O)n1C2c1ccc(F)cc1 (stereo unspecified)	37*	/	1.2	-33
O=C(CN1CCC(NC(=O)Nc2ccccc2-c2ccccc2)CC1)NCc1ccco1	/	i	2.2*	/
O=C(Nc1ccc(O)c(-c2nc3ccccc3s2)c1)c1ccc(Cl)cc1	/	i	/	/
CC(Cc1cccs1)NC(=O)Nc1cccc(Cl)c1 (stereo unspecified)	-85	/	0.8	84*
Cc1onc(-c2c(F)cccc2Cl)c1C(=O)NC1CCSC1=O (stereo unspecified)	6	/	2.1*	-8
COC(=O)c1cc2c(s1)-c1ccccc1OC2	44*	i	0.9	-38
Cc1cccc(Nc2ncnc3nc[nH]c23)c1	3	i	/	-3
SMILES	sEH activator	BAP1 block	PLAP act	sEH inhibitor
Cc1cc(C(F)(F)F)nn1CC(=O)NNC(=S)Nc1ccc(Cl)cc1	3	/	1.2	0
CCCN(CCC)S(=O)(=O)c1ccc(C(=O)Nc2nnc(-c3cc(OC)cc(OC)c3)o2)cc1	-18	/	2*	18
Cc1ccccc1-c1nc(CN2CCC(C(=O)NCCC3=CCCCC3)CC2)c(C)o1	-93	i	2.3*	93*
CCOc1ccc(NC(=O)COc2ccc(C34CC5CC(CC(C5)C3)C4)cc2)cc1	/	i	/	/
O=C(NCCN1CCOCC1)c1ccc2c(c1)N(Cc1ccccc1)C(=O)CS2	-21	i	1.2	21
Cc1nc(SCC(=O)Nc2ccc3c(c2)OCCO3)c2oc3ccccc3c2n1	-31	/	1.2	30
O=C(CSc1nc2[nH]ncc2c(=O)n1-c1ccccc1)c1ccc2c(c1)OCCO2	-4	i	2.4*	5
Cc1ccc(C)c(NC(=S)NNC(=O)c2ccco2)c1	0	/	2.5*	2
COc1ccc(C(O)c2nc3ccccc3n2C)cc1OC (stereo unspecified)	/	i	1	/
COc1ccc(C2CC(C(F)(F)F)n3nc(C(=O)Nc4cccc(C(F)(F)F)c4)c(Cl)c3N2)cc1 (stereo unspecified)	/	i	/	/
O=C(NNC(=S)NC(=O)c1ccccc1[N+](=O)[O-])c1ccccc1[N+](=O)[O-]	-9	/	2.5*	10
Cc1noc(C)c1COc1cccc(C(=O)NCc2ccccc2Cl)c1	-86	/	0.8	86*
CCCOC(=O)c1ccc(Oc2cn[nH]c2-c2ccc(OCC)cc2O)cc1	2	i	1.4	1
Cc1cc(C)c(S(=O)(=O)N(CC(=O)NCc2cccnc2)C2CCCCC2)c(C)c1	-10	i	2.3*	11
CC(=O)Nc1ccc(N2C(=O)c3ccc(C(=O)O)cc3C2=O)cc1	/	i	/	/
CCCCOC(=O)c1ccc(NS(=O)(=O)c2cc(-c3nnnn3CC)ccc2OC)cc1	-7	i	2.2*	8
O=C(NCCSc1c[nH]c2ccccc12)c1ccco1	-6	i	0.8	5
COc1ccc(C=Nc2ccco2)cc1	/	i	/	/
O=C(c1ccco1)[C@@H]1[C@@H]2C(=O)N(c3ccc(F)cc3)C(=O)[C@@H]2C2c3ccccc3C=CN21 (stereo partly specified)	-12	i	1.3	11
CC1(C)CC(=O)C2=C(C1)Nc1ccccc1N(C(=O)Cc1ccc(Cl)cc1)C2c1cccnc1 (stereo unspecified)	/	i	/	/
O=C(Nc1cccc(F)c1)NC1CCCCC1	-88	i	1.2	88*
O=C(Cc1cn2ccsc2n1)Nc1nc2c(s1)CCCC2	/	i	2*	/
O=C(Nc1cccc(C(F)(F)F)c1)c1ccc2ccccc2c1	/	i	/	/
Cc1sc2ncnc(N3CCCCC3)c2c1C	-13	/	0.8	14
COc1cc(C(=O)Nc2ccc(-c3nc4cc(C)ccc4o3)c(O)c2)cc(OC)c1OC	21	/	2.7*	-23
SMILES	sEH activator	BAP1 block	PLAP act	sEH inhibitor
COc1ccc(C)cc1NC(=O)C(=O)NNC(=O)c1ccco1	/	/	2.5*	/
COc1ccc(CCNC(=O)C2CCN(Cc3nc(-c4ccccc4C)oc3C)CC2)cc1OC	-36	i	2.1*	36
CC(C)(C)/C(O)=C(/C#N)c1nc2ccccc2[nH]1	-4	i	1.4	6
O=C(CCCN1C(=O)c2ccccc2C1=O)Nc1ccc(S(=O)(=O)N2CCCCC2)cc1	-89	/	1.4	89*
COc1ccc(C(=O)NCCSCc2ccccc2C)cc1	-30	/	0.9	28
c1ccc2c(c1)CCN(c1ncnc3nc[nH]c13)C2	/	i	1.5	/
O=C(Nc1nnc(-c2ccc(Br)cc2)s1)c1ccc(Cl)cc1	/	i	/	/
Cc1cccc(N2CCN(Cc3oc(CO)cc(=O)c3O)CC2)c1C	-6	/	2.2*	4
CC(=O)NC(c1cccc([N+](=O)[O-])c1)c1ccc2cccnc2c1O (stereo unspecified)	/	i	/	/
Cc1cc(C)c2nc(N3CCC(C(=O)NCCCN4CCCCC4)CC3)sc2c1	2	/	2*	-3
Cc1nn(Cc2cccc(F)c2)c(C)c1NC(=O)c1ccc(COc2ccccc2Cl)cc1	4	/	2*	-2
CCS(=O)(=O)N1CCCC(C(=O)NCc2ccc3c(c2)OCO3)C1 (stereo unspecified)	-3	i	0.9	5

Compound activity deposited in PubChem by several laboratories.
